Assay results as given in PubChem BioAssay (Tox21).
Results filed as inconclusive are left out. Entries that show only a call come without a potency. The source made the active and inactive calls. The call rests on the fitted dose curve; in most records, active means well fitted inhibition curve with a large enough effect in the repeat runs; inconclusive means weak or mixed curves; inactive means no such curve, though single readings can be large or run the other way.

Assay: qHTS assay to identify small molecule antagonists of the thyroid receptor (TR) signaling pathway (AID 743065); further: nearly all actives have a fitted effect of over 55% in size
Conditions: GH3.TRE-Luc, T3-stimulated luciferase inhibition, 23.5 h; series mostly up to 70.3 µM
Text: U.S. Tox21 Program National Center for Advancing Translational Sciences [NCATS] NIH Chemical Genomics Center [NCGC] U.S. Environmental Protection Agency [EPA] National Institutes of Environmental Health Sciences [NIEHS] National Toxicology Program [NTP] U.S. Food and Drug Administration [FDA] Tox21 Assay Overview: Thyroid receptor (TR), a nuclear hormone receptor, plays an important role in development, proliferation, differentiation, metabolism, brain function, and cardiovascular system. […] To profile the Tox21 10K compound library in TR signaling, a cell-based GH3-TRE-Luc assay (GH3.TRE-Luc cell line, developed by the laboratory of Dr. Albertinka J. Murk, Wageningen University) was used to measure the inhibition of TR. GH3 (rat pituitary tumor) cells stably expressing a TR activity sensor consisting of two TR response elements and a luciferase reporter gene.
Tox21 Assay Protocol Summary: GH3.TRE-Luc cells were dispensed at 1500 cells/4 uL/well into 1536-well white solid bottom plates using a Multidrop Combi dispenser (Thermo Fisher Scientific Inc., Waltham, MA). After the assay plates were incubated at 37 C for 4 hours, 23 nL of library compound or DMSO controls was transferred to the assay plates by a pintool station (Kalypsys, San Diego, CA), followed by addition of 1 ul of T3 (1 nM, final concentration in the wells) to stimulate TR transactivation. The assay plates were incubated at 37 C for 23.5 h, and then 1 uL of CellTiter-Fluor reagent (Promega, Madision, WI) of measuring cytotoxicity was added to each well using a Bioraptr Flying Reagent Dispenser (FRD) workstation (Beckman Coulter, Indianapolis, IN, USA). The plates were incubated at 37 C and 5% CO2 for additional 30 min, and fluorescence intensity was measured by a ViewLux plate reader (PerkinElmer, Shelton, CT). For measuring luciferase reporter gene activity, 4 uL of ONE-Glo Luciferase Assay reagent (Promega) was added to each well using a Bioraptr FRD (Beckman Coulter), followed by 30 min incubation at room temperature. The luminescence intensity of plates was recorded by a ViewLux plate reader (PerkinElmer, Shelton, CT).
Potency means the concentration at half of the fitted maximal effect.

SMILES | Potency
CCNc1nc(NC(C)C)nc(OC)n1 | inactive
O=P(O)(Oc1ccccc1)Oc1ccccc1 | inactive
CCOP(=O)(OCC)OP(=O)(OCC)OCC | inactive
CNNC | inactive
O=[N+]([O-])c1ccc(CBr)cc1 | inactive
CNC(=O)Oc1ccc(N(C)C)c(C)c1 | inactive
CCOP(=S)(OCC)Oc1nc(Cl)n(C(C)C)n1 | inactive
CS(=O)(=O)c1cc(C(F)(F)F)ccc1C(=O)c1cnoc1C1CC1 | inactive
C(CCOCC1CO1)COCC1CO1 (stereo not given) | 42.6 µM (active)
CC(C=O)Cc1ccc2c(c1)OCO2 (stereo not given) | inactive
CC(C)[N+](=O)[O-] | inactive
COC(C)(C)C | inactive
CC(=O)CC(c1ccc(Cl)cc1)c1c(O)c2ccccc2oc1=O (stereo not given) | inactive
CN1CCN(C(=O)O[C@H]2c3nccnc3C(=O)N2c2ccc(Cl)cn2)CC1 | inactive
NC(=O)O | inactive
COC(=O)c1ccccc1S(=O)(=O)NC(=O)N(C)c1nc(C)nc(OC)n1 | inactive
O=NN1CCCCC1 | inactive
CCOP(=S)(OCC)Oc1ncn(-c2ccccc2)n1 | inactive
OC(c1ccc(F)cc1)(c1cncnc1)c1ccccc1Cl (stereo not given) | inactive
CC1(C)C(=O)NC(=O)NC1=O | inactive

SMILES | Potency
COC(=O)C(C)Oc1ccc(Oc2ccc(Cl)cc2Cl)cc1 (stereo not given) | inactive
O=C(NCO)NCO | inactive
CN(C)CCc1ccc(O)cc1 | inactive
Nc1ccccc1Cl | inactive
CCCCc1c(C)nc(NCC)[nH]c1=O | inactive
Cc1cc(C)nc(Nc2ccccc2)n1 | inactive
CC(C)COP(=O)(OCC(C)C)OCC(C)C | inactive
C[N+](=O)[O-] | inactive
COc1cccc2c1cc([N+](=O)[O-])c1c(C(=O)O)cc3c(c12)OCO3 | 2.73 µM (active)
CN(N=O)C(N)=O | inactive
COP(=S)(OC)Oc1ccc(S(N)(=O)=O)cc1 | inactive
COc1cc(OC)nc(NC(=O)NS(=O)(=O)c2ncccc2C(=O)N(C)C)n1 | inactive
CN/C(=N\[N+](=O)[O-])NCC1CCOC1 (stereo not given) | inactive
CNC(=O)Oc1cccc(C(C)C)c1 | inactive
Cc1ncsc1CCCl | inactive
Nc1cc2c3c(c1)C(c1ccccc1)=N[C@@H](NC(=O)c1cccnc1)C(=O)N3CC2 | inactive
CC(CC(C#N)(c1ccccc1)c1ccccc1)N(C)C (stereo not given) | 30.5 µM (active)
Oc1c(Cl)cccc1Cl | inactive
NC(=O)c1cc([N+](=O)[O-])cc([N+](=O)[O-])c1 | inactive
ClC(Cl)Br | inactive
